Bioassay records: PubChem, several laboratories
FAS TE block: blocks the thioesterase domain of human fatty acid synthase; AID 602261; hit rate 0.67% among 360,000; inhibition, % at 15 µM; recombinant FAS-TE, OMFH fluorogenic substrate, fluorescence endpoint;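 active = compounds whose normalised, plate-corrected inhibition of enzyme fluorescence in the single-dose primary screen is 50% or more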;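 also: 0% = DMSO with enzyme and 100% = substrate without enzyme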
MPTP block: inhibitors of mitochondrial permeability transition pore; inhibition, % at 10 µM; isolated mouse mitochondria, Ca2+ swelling absorbance, 30 min; hit rate 1.4% among 360,000;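 active = inhibition of 50% or more, scaled per plate between neutral and stimulator controls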;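 also: 0% = DMSO wells given calcium and 100% = 1 mM EGTA wells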
rCAG binder: molecules binding r(CAG) RNA repeats | hit rate 1.3% among 370,000 | inhibition, % at 3 µM | r(CAG) RNA repeat, TO-PRO-1 dye displacement fluorescence;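 active = inhibition above the plate cutoff, the mean of all test compounds on that plate plus 3 SD, cut at about 35% in these data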;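 also: 0% = DMSO alone and 100% = 100 µM mitoxantrone as full dye displacement; higher means more dye released from RNA so lower well fluorescence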
Myeloid diff 2: promotes myeloid progenitor differentiation; hit rate 1% among 360,000; ER-HoxA9 myeloid progenitors, lysozyme-GFP differentiation, flow cytometry; calls only at 10 µM;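 active = normalized GFP-positive differentiation at or above the plate's own cutoff, the solvent-only control mean plus 3 SD; inconclusive = no clear call, values can overlap the other calls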;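 also: cells exposed to compound for four days before flow analysis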
NR3A LBD binder: modulators (binders) of human NR3A ligand-binding domain; NR3A LBD differential scanning fluorimetry, Tm shift; 0% = protein alone, 100% = glycine-bound protein; Tm shift relative to glycine control, % at 25 µM; hit rate 2.5% among 340,000; AID 1259313;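 active = melting temperature shift of at least 10% of the positive control shift, at one fixed dose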
* marks the source's active call; other numbers are inactive results; i = inactive; ? = inconclusive; . = no result given; + = active, no number. This is a sample that favours compounds with a hit; in the whole collection about 5.7% have one here.

SMILES	FAS TE block	MPTP block	rCAG binder	Myeloid diff 2	NR3A LBD binder
O=S(=O)(Nc1ccccn1)c1cccc(S(=O)(=O)c2ccc(Br)cc2)c1	3.0	0.6	4.9	i	13.5*
Cc1ccc(-c2nc3ccc(Br)cn3c2Cc2cccc(Cl)c2)cc1	15.8	1.3	26.1	i	.
CCOC(=O)c1sc(Nc2nc3cc4c(cc3s2)OCO4)cc1C	7.7	7.0	18.1	i	28.7*
Cc1cc(OC(C)C(=O)NC(Cc2c[nH]c3ccc(O)cc23)C(=O)O)c2c(C)c(C)c(=O)oc2c1 (stereo not given)	0.0	0.4	13.3	i	-0.5
CCCCCCCCN1C(=O)N(Cc2ccc(OC)cc2)S(=O)(=O)c2ccc(F)cc21	.	.	0.0	.	.
Cc1ccc(-c2cc(N)n3nc(-c4ccc(C)cc4)cc3n2)cc1	0.5	1.1	10.1	i	26.9*
COc1ccc(N2CCN(C(=O)c3ccc4c(c3)NC(=O)C(CSCc3ccccc3F)N4)CC2)cc1 (stereo not given)	-16.3	-0.6	16.9	i	.
O=C(COc1cc(Cl)c(Cl)cc1Cl)Nc1ccc([N+](=O)[O-])cc1Cl	-0.2	0.9	1.4	i	10.3*
O=C(C(=O)N1CCC(CNS(=O)(=O)c2ccc(F)c(F)c2)CC1)c1cc2ccccc2o1	.	.	3.5	.	.
NCCCC(C(=O)O)N(C(=O)OCc1ccccc1)C(=O)OCc1ccccc1 (stereo not given)	.	.	7.8	.	.
Oc1ccc(Br)cc1/C=N/n1c(COc2ccccc2)n[nH]c1=S	4.9	0.9	23.4	i	10.3*
COc1ccc(S(=O)(=O)NNC(=O)c2sccc2-n2cccc2)cc1	-1.9	0.0	-0.6	i	-1.0
Cc1ccc(-c2cc3nc(-c4ccccc4)cc(N)n3n2)cc1	1.1	3.1	2.1	i	13.0*
O=C(N/N=C/c1ccc(-c2cccc([N+](=O)[O-])c2)o1)c1ccccc1O	4.5	7.0	7.0	i	19.3*
Cc1ccc2c(c1)N(CC(=O)NC(C)CCc1ccccc1)C(=O)c1cccnc1O2 (stereo not given)	14.9	-1.3	-5.6	i	-2.8
Nc1nonc1-n1nnc(C(=O)N/N=C/c2cccs2)c1CSc1ccccc1	-3.5	-0.5	5.7	i	37.1*
CCOC(=O)C1=CCN(S(=O)(=O)c2cccc(Cl)c2)C1c1ccc(Cl)cc1 (stereo not given)	.	.	4.3	.	.
Nc1cc2c3c(cccc3c1)C(=O)N(CCN1CCCC1)C2=O	-10.6	-1.6	-9.5	+	-0.4
O=C(OCc1ccc(F)cc1)c1ccc2c(c1)-c1ccccc1C2=O	20.6	-3.6	2.3	i	0.1
Cc1ccc(C)c(NC(=O)CN(C)C(=O)C2=NNC(=O)CC2)c1	-9.0	1.4	3.5	i	0.3
Cc1cc(NC(=O)CSCC(=O)Nc2nc3ccccc3[nH]2)no1	-6.2	-3.2	4.8	i	-1.9
COc1ccc(CCNS(=O)(=O)c2cccc(S(=O)(=O)N3CCCC3)c2)cc1OC	-1.7	2.4	0.1	i	14.2*
CCCCNC(=O)C[C@H]1C[C@@]2(C(=O)OC)C(=C[C@H](C(C)(C)C)O[C@@H]2C)N(CCc2ccc(OC)c(OC)c2)C1=O	.	.	10.7	.	.
Cc1ccc(-c2cc3nc(-c4ccc(Br)cc4)cc(N)n3n2)cc1	18.0	10.4	18.6	i	39.1*
CC(=O)/C(N=Nc1cc(C)ccc1O)=C(\C)O	-21.2	-0.2	11.7	+	-0.6
SMILES	FAS TE block	MPTP block	rCAG binder	Myeloid diff 2	NR3A LBD binder
O=C(COC(=O)CCN1C(=O)/C(=C\C=C\c2ccccc2)SC1=S)Nc1ccc(Br)cc1	19.7	1.2	10.3	i	10.1*
COc1cccc(NC(=S)N(Cc2cccc(Br)c2)CC2CCC(C(=O)O)CC2)c1 (stereo not given)	-2.8	-1.0	20.8	i	17.0*
CC1=CC(C)(C)N(C(=O)CN2C(=O)c3ccccc3C2=O)c2ccccc21	2.5	0.4	-5.1	i	12.0*
CSc1ccc(CNC(=O)C2CCC(=O)N(CCc3cccc(F)c3)C2)cc1 (stereo not given)	-0.3	0.3	-4.1	i	-4.3
C=CCNCCCCOc1c(Cl)cc(C)cc1Br	-5.0	-1.7	8.5	i	0.5
C[C@H](c1ccccc1)N1C[C@@H](COCc2ccccc2)Oc2cccc(Oc3ccc(F)cc3)c2S1(=O)=O	.	.	8.4	.	.
CC(C)(C)OC(=O)[C@H](CCCCN)NC(=O)c1[nH]cnc1C(=O)N[C@@H](Cc1ccccc1)C(=O)OCc1ccccc1	-12.2	1.6	.	+	-7.7
CCn1cc2nc(SCC(=O)Nc3ccc(OC)c(OC)c3)n(Cc3ccc(OC)cc3)c(=O)c2n1	-0.8	0.1	9.0	i	13.9*
COc1ccc(-c2cc(NC=O)c3ncc(-c4cccc(C(=O)NCCN(C)C)c4)n3c2)cc1	0.5	-0.6	11.0	+	.
COc1ccc(-n2nnc3c(=O)n(CC(=O)N4CCCc5ccccc54)cnc32)cc1	4.4	-0.6	-0.6	i	11.5*
O=C(Nc1cccc(Cl)c1)OCc1cn(-c2ccccc2)nn1	15.7	1.9	-1.6	i	10.7*
CC(C)N1Cc2nnn(Cc3ccc(F)cc3)c2-c2cc(F)ccc2S1(=O)=O	.	.	1.4	.	.
O=S(=O)(c1cccc(C(F)(F)F)c1)c1ccc(O)cn1	-1.3	3.3	-0.4	i	11.0*
Cc1ccc(C(=O)N/N=C\c2ccc(-c3ccc(Cl)cc3)o2)cn1	4.6	12.5	2.7	i	13.2*
CCCOC(=O)c1cc(-c2ccc(/C=C3/C(=O)N(C)C(=O)C(C#N)=C3C)o2)ccc1Cl	4.4	6.6	.	i	-4.7
Cc1ccc(C(=O)CSc2nsc(C)c2C#N)cc1	22.3	0.7	-3.4	i	14.7*
O=C(COC(=O)c1ccco1)Nc1ccc([N+](=O)[O-])cc1Cl	8.3	-1.3	0.7	i	-2.1
Nc1ccn([C@@H]2O[C@H](C(=O)NCc3ccc4c(c3)OCO4)[C@@H](O)[C@H]2O)c(=O)n1	-9.3	-0.1	1.4	i	.
CC(=O)c1cc(-c2cc3ccccc3o2)c(=O)n2c1CCC2	.	.	7.3	.	.
Cc1cccc(/C=N/NC(=O)c2ccc(NC(=O)c3cccc(Cl)c3)cc2)n1	1.8	0.0	2.9	i	14.9*
CC(=O)NC1CCCCN(C)C1=O (stereo not given)	.	.	1.8	.	.
Cc1cc(NC(=O)Nc2ccccc2)n(C(C)(C)C)n1	-6.6	0.1	0.4	i	0.9
N#CC(=Cc1ccccn1)c1nc(-c2ccc(Cl)cc2)cs1	16.2	0.1	16.1	+	.
COc1cccc(Nc2nc(C(N)c3ccccc3)cs2)n1 (stereo not given)	-10.2	2.8	8.6	+	.
Cc1ccc(OCC(O)Cn2c(=N)n(Cc3ccccc3)c3ccccc32)cc1 (stereo not given)	-8.3	-2.9	19.7	+	-1.3
O=C(Nc1ccc2[nH]ccc2c1)c1cc(-c2ccc(Cl)cc2)nc2ccccc12	.	.	20.6	.	.
COc1ccc(/C(C)=N/NC(=O)Cc2cc(=O)[nH][nH]2)cc1OC	.	.	2.5	.	.
CCc1cc(C(=O)N2CCCC(Nc3ccc(F)c(F)c3)C2)n(C)n1 (stereo not given)	-3.8	-1.1	-7.0	i	2.1
